From PubChem BioAssay (Tox21)
Inconclusive results are not listed. Calls of active or inactive are those of the source. Unless noted, the call rests on the fitted dose curve.

Tests used:
[1] = Nuclear factor erythroid 2-related factor 2/antioxidant responsive element (Nrf2/ARE) small molecule agonists: qHTS cell viability counter screen in human keratinocytes (AID 1919968; active means well fitted curve in the direction sought with a large enough effect in the repeat runs; an effect the other way counts as inactive or inconclusive; further: nearly all actives have a fitted effect of over 55% in size)
Method in brief: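 KeratinoSens cells (HaCaT keratinocytes stably carrying an ARE-luciferase reporter) were seeded at 1,500 cells/well and rested 5 h at 37 C/5% CO2. They were then exposed to compounds in DMSO for 23 h. Viability was read by CellTiter-Fluor fluorescence after 1 h.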

[2] = Nuclear factor erythroid 2-related factor 2/antioxidant responsive element (Nrf2/ARE) small molecule agonists: luciferase reporter gene qHTS assay in human keratinocytes (AID 1919969); further: nearly all actives have a fitted effect of over 35% in size
[3] = target: Gonadotropin-releasing hormone receptor (Homo sapiens) (UniProt P30968); experiment: Human gonadotropin-releasing hormone receptor (GnRHR) small molecule agonists, calcium flux assay in GnRHR-HEK293 cells (AID 1920063); further: nearly all actives have a fitted effect of over 35% in size
Gonadotropin-releasing hormone receptor (Homo sapiens), sequence (P30968 whole entry, looked up): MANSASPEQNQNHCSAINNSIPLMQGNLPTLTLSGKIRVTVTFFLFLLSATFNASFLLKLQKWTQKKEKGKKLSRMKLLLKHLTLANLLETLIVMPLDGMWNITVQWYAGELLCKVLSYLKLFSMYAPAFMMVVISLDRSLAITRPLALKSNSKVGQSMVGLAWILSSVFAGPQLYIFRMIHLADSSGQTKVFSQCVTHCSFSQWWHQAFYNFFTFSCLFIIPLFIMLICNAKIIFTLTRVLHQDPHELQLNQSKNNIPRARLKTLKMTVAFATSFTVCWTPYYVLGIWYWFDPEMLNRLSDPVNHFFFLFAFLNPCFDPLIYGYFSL
Method in brief: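 HEK293 cells stably expressing human GnRHR were plated 18 h at 37 °C, loaded with calcium dye 1 h at 37 °C, then given compound in agonist mode; fluorescence (Ex/Em 480/540) read kinetically for 3 min at 1 s intervals.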

[4] = target: KiSS-1 receptor (Homo sapiens) (UniProt Q969F8); experiment: Human kisspeptin (KISS1R) small molecule agonists, calcium flux assay in KISS1R-HEK293 cells (AID 1920064; active means well fitted curve in the direction sought with a large enough effect in the repeat runs; an effect the other way counts as inactive or inconclusive)
KiSS-1 receptor (Homo sapiens), sequence (Q969F8 whole entry, looked up): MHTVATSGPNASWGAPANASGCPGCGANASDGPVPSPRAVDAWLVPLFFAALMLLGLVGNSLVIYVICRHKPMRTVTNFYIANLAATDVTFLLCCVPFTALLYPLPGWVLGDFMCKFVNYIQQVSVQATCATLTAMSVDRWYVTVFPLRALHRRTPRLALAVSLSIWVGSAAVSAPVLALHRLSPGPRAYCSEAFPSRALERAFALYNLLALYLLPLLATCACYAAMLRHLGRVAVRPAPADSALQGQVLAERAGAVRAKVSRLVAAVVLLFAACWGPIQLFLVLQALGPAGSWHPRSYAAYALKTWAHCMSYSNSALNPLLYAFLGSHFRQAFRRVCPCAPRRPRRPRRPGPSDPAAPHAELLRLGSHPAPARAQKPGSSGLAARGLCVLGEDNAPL
Method in brief: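 HEK293 cells stably expressing human KISS1R were plated 18 h at 37 °C, loaded with calcium dye for 1 h at 37 °C, then given compound by pin tool. Fluorescence (Ex/Em 480/540) was read kinetically for 3 min.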

[5] = G protein-coupled receptor (GPCR) small molecule agonists, calcium flux assay: HEK293 wild type cell line counter screen (AID 1920065)
Method in brief: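 Cells were plated and cultured 18 h at 37 C/5% CO2, then loaded with calcium dye for 1 h at 37 C. Compounds in DMSO were pin-transferred in agonist mode, and fluorescence (Ex/Em 480/540) was read kinetically for 3 min at 1 s intervals.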

[6] = p53 small molecule agonists, cell-based qHTS assay with human liver microsomes (AID 1963577);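 further: p53 response element beta-lactamase reporter cells with liver microsomes plus NADPH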
Method in brief: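 HLM-supplemented p53RE-bla reporter assay: 16 h compound exposure at 37 C, microsomes and NADPH each 0.5 mg/mL final, read by fluorescence intensity.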

[7] = p53 small molecule agonists, cell-based qHTS assay with rat liver microsomes (AID 1963578)
Method in brief: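 Quantitative HTS of the Tox21 10K library: p53RE-bla cells, rat liver microsomes plus NADPH at 0.5 mg/mL final each, 16 h at 37 C, beta-lactamase fluorescence detection.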

[8] = p53 small molecule agonists, cell-based qHTS assay with human liver microsomes: qHTS cell viability counter screen (AID 1963579); further: nearly all actives have a fitted effect of over 45% in size
Method in brief: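 Viability of p53RE-bla cells is measured as CellTiter-Glo luminescence following a 16 h, 37 C incubation with compound, liver microsomes from human donors and NADPH.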

[9] = p53 small molecule agonists, cell-based qHTS assay with rat liver microsomes: qHTS cell viability counter screen (AID 1963580); further: nearly all actives have a fitted effect of over 45% in size
Method in brief: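 In HCT-116 cells carrying a p53 response element-bla reporter, compounds were metabolically activated in situ by rat liver microsomes with NADPH over 16 h. Cell ATP content then served as the cytotoxicity measure.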

[10] = p53 small molecule agonists, cell-based qHTS assay: qHTS cell viability counter screen (AID 1963581); further: nearly all actives have a fitted effect of over 45% in size
Method in brief: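 p53RE-bla HCT-116 cells were exposed to compounds for 16 h at 37 C; after the beta-lactamase FRET read in the same wells, CellTiter-Glo was added and luminescence (intracellular ATP) read after 30 min at room temperature.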

[11] = p53 small molecule agonists, cell-based qHTS assay (AID 1963582; active means well fitted activation curve with a large enough effect in the signal ratio in the repeat runs, not every such curve was filed as active; the % refers to the signal ratio)
Method in brief: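 p53RE-bla beta-lactamase reporter cells rested 5 h at 37 C/5% CO2, then received compounds in DMSO by pin transfer and were incubated 16 h at 37 C. LiveBLAzer B/G FRET substrate was loaded for 2 h at room temperature before fluorescence reading.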

[12] = target: 5-hydroxytryptamine receptor 2A (Homo sapiens) (UniProt P28223); experiment: 5-hydroxytryptamine receptor 2A (HTR2A) small molecule agonists, cell-based qHTS assay (AID 1963587); further: nearly all actives have a fitted effect of over 30% in size
5-hydroxytryptamine receptor 2A (Homo sapiens), sequence (P28223 whole entry, looked up): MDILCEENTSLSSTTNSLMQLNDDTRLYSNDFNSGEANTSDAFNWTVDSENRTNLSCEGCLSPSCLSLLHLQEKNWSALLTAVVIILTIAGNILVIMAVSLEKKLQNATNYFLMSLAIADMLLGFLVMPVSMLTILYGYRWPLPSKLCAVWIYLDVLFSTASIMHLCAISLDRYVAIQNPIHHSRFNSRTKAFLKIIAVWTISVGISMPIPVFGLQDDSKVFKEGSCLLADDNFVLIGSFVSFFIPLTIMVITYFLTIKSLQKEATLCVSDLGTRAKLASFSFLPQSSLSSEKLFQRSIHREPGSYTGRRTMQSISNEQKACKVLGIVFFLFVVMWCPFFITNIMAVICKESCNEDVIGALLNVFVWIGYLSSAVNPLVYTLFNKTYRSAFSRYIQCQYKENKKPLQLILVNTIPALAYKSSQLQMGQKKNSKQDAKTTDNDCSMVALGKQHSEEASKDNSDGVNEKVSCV
Method in brief: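 HTR2A-CHO cells, plated 18 h at 37 C/5% CO2, dye-loaded 1 h at 37 C; compounds in DMSO added by pin tool (agonist mode). Intracellular calcium flux read as kinetic fluorescence on FDSS over 2 min at 1 s intervals.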

[13] = target: Muscarinic acetylcholine receptor M1 (Homo sapiens) (UniProt P11229); experiment: Cholinergic receptor muscarinic 1 (CHRM1) small molecule antagonists, cell-based qHTS assay (AID 1963588); further: nearly all actives have a fitted effect of over 40% in size
Muscarinic acetylcholine receptor M1 (Homo sapiens), sequence (P11229 whole entry, looked up): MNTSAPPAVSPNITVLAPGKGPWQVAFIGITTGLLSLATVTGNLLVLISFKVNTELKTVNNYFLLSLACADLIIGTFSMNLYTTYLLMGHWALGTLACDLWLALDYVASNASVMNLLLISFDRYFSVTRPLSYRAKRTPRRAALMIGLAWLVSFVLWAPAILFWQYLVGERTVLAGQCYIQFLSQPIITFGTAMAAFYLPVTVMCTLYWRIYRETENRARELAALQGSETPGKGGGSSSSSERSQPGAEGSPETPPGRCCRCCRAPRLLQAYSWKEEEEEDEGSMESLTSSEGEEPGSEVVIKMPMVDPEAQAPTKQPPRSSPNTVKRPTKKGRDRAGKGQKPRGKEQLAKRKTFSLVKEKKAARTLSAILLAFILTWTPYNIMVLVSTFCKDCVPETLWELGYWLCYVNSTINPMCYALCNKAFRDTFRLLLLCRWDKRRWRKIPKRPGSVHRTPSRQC
Method in brief: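 CHRM1-CHO calcium-flux assay, antagonist mode. Cells were seeded 18 h, dye-loaded 1 h at 37 C and given compound for 5 min at RT, then acetylcholine was added at 50nM. FDSS fluorescence was read 3 min; 15 concentrations, three runs.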

[14] = target: Muscarinic acetylcholine receptor M1 (Homo sapiens) (UniProt P11229); experiment: Cholinergic receptor muscarinic 1 (CHRM1) small molecule agonists, cell-based qHTS assay (AID 1963589); further: nearly all actives have a fitted effect of over 35% in size
Method in brief: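 CHO cells stably expressing human CHRM1, seeded 18 h at 37 C/5% CO2, dye-loaded 1 h at 37 C, then given compound in agonist mode; intracellular calcium fluorescence read kinetically at 1 s intervals. Fifteen concentrations, three independent runs.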

[15] = cAMP Responsive Elements (CRE) small molecule agonists, cell-based qHTS assay (AID 1963590)
Method in brief: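 CRE-bla HEK 293T cells in DMEM with 10% dialyzed FBS, NEAA, pyruvate and 25 mM HEPES were plated 18 h at 37 C/5% CO2, then exposed to compounds in DMSO for 3 h before LiveBLAzer B/G FRET substrate addition.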

[16] = cAMP Responsive Elements (CRE) small molecule antagonists, cell-based qHTS assay (AID 1963591; active means well fitted inhibition curve with a large enough effect in the signal ratio in the repeat runs, not every such curve was filed as active; the % refers to the signal ratio)
Method in brief: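 CRE-bla HEK293T cells were plated 18 h at 37 °C/5% CO2, pinned with compound in DMSO, then stimulated with NKH477 at 0.25 uM final for 3 h. LiveBLAzer B/G FRET substrate was added and plates incubated 2 h at room temperature.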

[17] = target: Beta-2 adrenergic receptor (Homo sapiens) (UniProt P07550); experiment: Adrenergic beta2 receptor (ADRB2) small molecule antagonists, cell-based qHTS assay (AID 1963592); further: series mostly up to about 92 µM; nearly all actives have a fitted effect of over 50% in size
Beta-2 adrenergic receptor (Homo sapiens), sequence (P07550 whole entry, looked up): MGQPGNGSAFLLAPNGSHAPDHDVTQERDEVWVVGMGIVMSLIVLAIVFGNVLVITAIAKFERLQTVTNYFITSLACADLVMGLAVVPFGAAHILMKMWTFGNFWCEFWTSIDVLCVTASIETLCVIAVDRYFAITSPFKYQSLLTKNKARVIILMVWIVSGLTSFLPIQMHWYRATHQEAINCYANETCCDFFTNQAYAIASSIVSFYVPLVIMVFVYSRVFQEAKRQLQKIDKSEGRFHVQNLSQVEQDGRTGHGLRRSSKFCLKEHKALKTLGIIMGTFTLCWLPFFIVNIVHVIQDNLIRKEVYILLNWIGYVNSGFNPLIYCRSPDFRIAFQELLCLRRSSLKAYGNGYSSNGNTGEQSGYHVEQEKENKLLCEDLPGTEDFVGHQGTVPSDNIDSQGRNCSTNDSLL
Method in brief: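 Cells (CHO, stable ADRB2 overexpression) incubated 18-20hr at 37C; compounds added from DMSO; agonist mix (1nM isoproterenol, 100uM IBMX, 25uM Ro-20-1724) added; 0.5hr RT; d2-cAMP and anti-cAMP-cryptate added; 1hr RT; 665/615 nm read.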

[18] = target: Beta-2 adrenergic receptor (Homo sapiens) (UniProt P07550); experiment: Adrenergic beta2 receptor (ADRB2) small molecule agonists, cell-based qHTS assay (AID 1963593);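 further: CHO cells stably overexpressing human ADRB2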
Method in brief: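 CHO cells stably over-expressing ADRB2 were plated overnight at 37C, then dosed with compounds plus a stimulation mix containing 100uM IBMX and 25uM Ro-20-1724 for 0.5hr at room temperature. cAMP was measured by HTRF competition, 1hr.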

[19] = target: D(2) dopamine receptor (Homo sapiens) (UniProt P14416); experiment: Dopamine D2 receptor (DRD2) small molecule agonists, cell-based qHTS assay (AID 1963594); further: nearly all actives have a fitted effect of over 35% in size
D(2) dopamine receptor (Homo sapiens), sequence (P14416 whole entry, looked up): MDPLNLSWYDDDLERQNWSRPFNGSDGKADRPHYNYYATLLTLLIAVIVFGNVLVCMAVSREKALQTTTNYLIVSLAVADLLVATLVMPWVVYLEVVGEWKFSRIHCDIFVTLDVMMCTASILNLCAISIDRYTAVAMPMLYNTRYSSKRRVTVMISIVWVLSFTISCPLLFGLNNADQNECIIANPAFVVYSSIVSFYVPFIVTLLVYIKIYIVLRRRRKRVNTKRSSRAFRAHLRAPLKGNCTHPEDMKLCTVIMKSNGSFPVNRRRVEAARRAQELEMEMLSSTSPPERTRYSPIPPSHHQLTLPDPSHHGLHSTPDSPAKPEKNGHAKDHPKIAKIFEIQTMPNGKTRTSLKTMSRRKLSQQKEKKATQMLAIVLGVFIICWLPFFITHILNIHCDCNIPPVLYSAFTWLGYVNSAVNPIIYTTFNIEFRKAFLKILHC
Method in brief: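 HEK293 cells stably expressing DRD2 were cultured 24 h at 37 C, then given Ro20-1724 (0.1 mM final) and compounds for 10 min at room temperature. NKH477 (200nM) was then added for 30 min. cAMP was read by HTRF.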

[20] = target: D(2) dopamine receptor (Homo sapiens) (UniProt P14416); experiment: Dopamine D2 receptor (DRD2) small molecule antagonists, cell-based qHTS assay (AID 1963595; active means well fitted inhibition curve with a large enough effect in the signal ratio in the repeat runs, with a control signal flat; the % refers to the signal ratio)
Method in brief: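 Antagonism was scored as restored cAMP in HEK293-DRD2 cells. These cells were stimulated with 200 nM NKH477 and 12 nM quinpirole for 30 min at room temperature, in the presence of 0.1 mM Ro20-1724.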

Measured: Potency

CC1(C)O[C@@H]2[C@@H](CO[C@@]3(COS(N)(=O)=O)OC(C)(C)O[C@@H]23)O1
inactive: all assays above

OCCCc1ccccc1
not listed: [12]
inactive: all other assays above

CCCCCCCCC
not listed: [15] | [17] | [18]
inactive: all other assays above

CC(C)OC(=O)COc1ccc(Cl)cc1Cl
not listed: [15] | [18]
inactive: all other assays above

CCCCC(CC)COC(=O)C(C#N)=C(c1ccccc1)c1ccccc1 (stereo unspecified)
not listed: [12]
inactive: all other assays above

OCC(O)CS (stereo unspecified)
inactive: all assays above

COc1ccc(C(=O)c2ccccc2O)c(O)c1
not listed: [12] | [18]
inactive: all other assays above
